Several values for one entry are separate records, joined by “and”; a condition that tells them apart may be missing. Identical values can stand only once. Results filed as inconclusive are left out. A call without a number means that no potency is given here. Some compounds were tested as several samples or in several runs, with calls that do not always agree. Activity calls are given as the source filed them. Unless noted, the call rests on the fitted dose curve; in most records, active means well fitted curve in the direction sought with a large enough effect in the repeat runs; inconclusive means weak or mixed curves; inactive means no such curve, though single readings can be large; an effect the other way counts as inactive or inconclusive.
Legend:
[1] = A CellTox Green Cytotoxicity Assay to monitor cytotoxicity in HEK293 cells - 32 hour (AID 1224881); further: nearly all actives have a fitted effect of over 40% in size; further: potency means the concentration at half of the fitted maximal effect
Summary of the method: (§1)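 Dead-cell fluorescence measured kinetically: asymmetric cyanine dye, HEK293, 600 cells/well, 5 h settle, 23 nL cpd/DMSO, 37 C, reads 0–40 h every 8 h.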

[2] = A CellTox Green Cytotoxicity Assay to monitor cytotoxicity in HepG2 cells - 0 hour (AID 1224882); further: nearly all actives have a fitted effect of over 35% in size
Summary of the method: (§2)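 First, HepG2 cells (600/well) mixed with reagent were plated; second, after 5 h at 37 C they received compounds via pintool; third, fluorescence was measured at 0 h through 40 h at 8 h intervals.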

[3] = A CellTox Green Cytotoxicity Assay to monitor cytotoxicity in HepG2 cells - 32 hour (AID 1224883); further: nearly all actives have a fitted effect of over 50% in size; further: potency means the concentration at half of the fitted maximal effect
Summary of the method: as §2

[4] = qHTS RealTime-Glo MT Cell Viability Assay in HepG2 cells - 16 hour (AID 1224885); further: nearly all actives have a fitted effect of over 50% in size
Summary of the method: (§3)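 Cells + NanoLuc/prosubstrate dispensed (600 cells/well) → 5 h at 37 C/5% CO2 → compounds in DMSO transferred → 40 h incubation at 37 C, luminescence read at 0, 8, 16, 24, 32, 40 h.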

[5] = qHTS RealTime-Glo MT Cell Viability Assay in HEK293 cells - 24 hour (AID 1224886); further: nearly all actives have a fitted effect of over 50% in size; further: potency means the concentration at half of the fitted maximal effect
Summary of the method: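 Tox21 10K qHTS, HEK293, 600 cells/well, RealTime-Glo reagent co-dispensed with cells; 5 h preincubation, compound by pintool, 37 C, luminescence at 0–40 h.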

[6] = A CellTox Green Cytotoxicity Assay to monitor cytotoxicity in HEK293 cells - 16 hour (AID 1224888); further: nearly all actives have a fitted effect of over 35% in size
Summary of the method: as §1

[7] = qHTS RealTime-Glo MT Cell Viability Assay in HepG2 cells - 0 hour (AID 1224889); further: nearly all actives have a fitted effect of over 50% in size
Summary of the method: as §3

[8] = A CellTox Green Cytotoxicity Assay to monitor cytotoxicity in HepG2 cells - 8 hour (AID 1224890); further: nearly all actives have a fitted effect of over 45% in size; further: potency means the concentration at half of the fitted maximal effect
Summary of the method: as §2

[9] = qHTS assay to identify small molecule antagonists of the estrogen receptor alpha (ER-alpha) signaling pathway using the BG1 cell line in the presence of 0.1 nM 17-beta-estradiol - cell viability counter screen (AID 1259241); further: nearly all actives have a fitted effect of over 40% in size
Summary of the method: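 Cytotoxicity counter-screen: live-cell protease activity measured by fluorescence (30 min reagent step) in the same wells. Cells were VM7Luc4E2 with endogenous ER-alpha and ERE-driven luciferase, treated 22 hr at 37C alongside 0.1 nM 17beta-estradiol final.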

[10] = qHTS assay to identify small molecule antagonists of the androgen receptor (AR) signaling pathway using the MDA cell line in the presence of 0.5 nM R1881 - cell viability counter screen (AID 1259242); further: nearly all actives have a fitted effect of over 45% in size; further: potency means the concentration at half of the fitted maximal effect
Summary of the method: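 qHTS format. MDA-kb2 (MMTV-luc, AR/GR responsive) + cpd + 0.5 nM R1881 final, 16 hr 37C/0% CO2 → CellTiter-Fluor 30 min → fluorescence intensity.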

[11] = target: Estrogen receptor (Homo sapiens) (UniProt P03372); experiment: qHTS assay to identify small molecule antagonists of the estrogen receptor alpha (ER-alpha) signaling pathway using the BG1 cell line in the presence of 0.1 nM 17-beta-estradiol (AID 1259244); further: nearly all actives have a fitted effect of over 50% in size; further: potency means the concentration at half of the fitted maximal effect
Sequence of Estrogen receptor (Homo sapiens) (P03372 whole entry, looked up): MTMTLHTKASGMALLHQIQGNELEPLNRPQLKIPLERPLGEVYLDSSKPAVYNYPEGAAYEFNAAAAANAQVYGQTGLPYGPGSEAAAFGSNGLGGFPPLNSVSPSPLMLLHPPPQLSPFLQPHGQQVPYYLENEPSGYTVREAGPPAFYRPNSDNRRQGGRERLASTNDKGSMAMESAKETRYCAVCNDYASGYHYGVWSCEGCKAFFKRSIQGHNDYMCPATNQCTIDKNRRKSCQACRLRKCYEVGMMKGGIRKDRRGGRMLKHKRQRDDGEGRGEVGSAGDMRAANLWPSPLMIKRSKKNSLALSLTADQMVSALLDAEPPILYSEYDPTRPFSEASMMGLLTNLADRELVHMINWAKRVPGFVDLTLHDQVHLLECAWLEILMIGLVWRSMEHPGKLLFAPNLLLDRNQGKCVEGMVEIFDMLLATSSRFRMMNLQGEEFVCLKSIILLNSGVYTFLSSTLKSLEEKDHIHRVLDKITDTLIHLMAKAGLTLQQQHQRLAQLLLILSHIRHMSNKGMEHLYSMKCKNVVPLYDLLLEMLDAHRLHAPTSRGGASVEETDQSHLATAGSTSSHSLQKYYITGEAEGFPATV
Summary of the method: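 Reporter is a stably transfected luciferase under four estrogen responsive elements in VM7Luc4E2 cells expressing native full-length ER-alpha; inhibition of 0.1 nM (final) 17beta-estradiol-driven signal over 22 h is read by luminescence.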

[12] = qHTS assay to identify small molecule HDAC inhibitors (AID 1259364);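 further: wild-type HCT-116 cells with endogenous class I/II HDAC activity; top concentration of the series differs between compounds; nearly all actives have a fitted effect of over 45% in size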
Summary of the method: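 Quantitative high-throughput format: overnight-seeded HCT-116 cells got compounds for 2 hr at 37C; HDAC-Glo I/II reagent added, 30 min RT, luminescence measured.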

[13] = qHTS assay to identify small molecule HDAC inhibitors - cell viability counter screen (AID 1259365)
Summary of the method: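 CellTiter-Glo luminescence (30 min, room temperature) reported viability after a 2 h compound exposure at 37 C. Cells: wild-type HCT-116, 1,500 per well, seeded the night before.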

[14] = qHTS assay to identify small molecule agonists of the sonic hedgehog signaling (Shh) pathway - cell viability counter screen (AID 1259366); further: nearly all actives have a fitted effect of over 50% in size; further: potency means the concentration at half of the fitted maximal effect
Summary of the method: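 Cytotoxicity counter screen: CellTiter-Fluor reagent added after 23 h compound exposure, then 1 h at 37C and fluorescence read. Cells were 3T3 Gli1-Luc, seeded 2,000 per well and dosed 4 h post-plating.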

[15] = qHTS assay to identify small molecule antagonists of the sonic hedgehog signaling (Shh) pathway - cell viability counter screen (AID 1259367); further: nearly all actives have a fitted effect of over 55% in size; further: potency means the concentration at half of the fitted maximal effect
Summary of the method: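 CellTiter-Fluor signal in conditioned medium-stimulated 3T3 Gli1-Luc cells, 23 hr compound exposure, 37C.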

[16] = qHTS assay to identify small molecule agonists of the sonic hedgehog signaling (Shh) pathway (AID 1259368; calls by dose curve;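 further: NIH/3T3-derived 3T3Gli1-Luc cells carrying a stable Gli1-driven firefly luciferase reporter; series mostly up to about 92 µM; nearly all actives have a fitted effect of over 15% in size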)
Summary of the method: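 Quantitative high-throughput format using a Gli1-driven firefly luciferase reporter line derived from NIH/3T3 cells. After a 24 hr compound treatment at 37 C and 5% CO2, luminescence reported Gli1 response element activity.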

[17] = qHTS RealTime-Glo MT Cell Viability Assay in HEK293 cells - 8 hour (AID 1224887); further: nearly all actives have a fitted effect of over 50% in size; further: potency means the concentration at half of the fitted maximal effect
Summary of the method: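 600 HEK293 cells per well, dispensed already mixed with RealTime-Glo MT reagents. Compound dosing came 5 h later. The same wells were read for luminescence at 0, 8, 16, 24, 32 and 40 h of exposure at 37 C.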

[18] = qHTS assay to identify small molecule phospholipidosis (PLD) inducers (AID 1259344; active means well fitted curve in the direction sought with a large enough effect; an effect the other way counts as inactive or inconclusive)
Summary of the method: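 Accumulated phospholipid, stained red by LipidTOX during 24 h compound treatment of HepG2 cells at 37 C, is quantified from images as pit number and intensity, normalised per cell using Hoechst-stained nuclei.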

[19] = A CellTox Green Cytotoxicity Assay to monitor cytotoxicity in HEK293 cells - 8 hour (AID 1224884); further: nearly all actives have a fitted effect of over 35% in size
Summary of the method: as §1

| Compound | Potency [1] | Potency [2] | Potency [3] | Potency [4] | Potency [5] | Potency [6] | Potency [7] | Potency [8] | Potency [9] | Potency [10] | Potency [11] | Potency [12] | Potency [13] | Potency [14] | Potency [15] | Potency [16] | Potency [17] | outcome [18] | Potency [19] |
| --- | --- | --- | --- | --- | --- | --- | --- | --- | --- | --- | --- | --- | --- | --- | --- | --- | --- | --- | --- |
| Oc1ccc(Cc2ccccc2O)cc1 | inactive | inactive | inactive | inactive | 12.3 µM (active) | inactive | inactive | inactive | inactive | inactive | inactive | inactive | inactive | inactive | inactive | inactive | – | – | – |
| CCCCCCC(=O)O | inactive | inactive | inactive | inactive | inactive | inactive | inactive | inactive | inactive | inactive | inactive | inactive | inactive | inactive | inactive | inactive | inactive | – | – |
| N#CCC(=O)O | inactive | inactive | inactive | inactive | inactive | inactive | inactive | inactive | inactive | inactive | inactive | inactive | – | inactive | inactive | inactive | inactive | – | – |
| OCCOCCOCCOCCOCCO | inactive | inactive | inactive | inactive | inactive | inactive | inactive | inactive | inactive | inactive | – | inactive | – | inactive | inactive | inactive | inactive | – | – |
| CCCCCCCCO | inactive | inactive | inactive | inactive | inactive | inactive | inactive | inactive | inactive | inactive | inactive | inactive | – | inactive | – | inactive | inactive | – | – |
| C1CCCNCC1 | inactive | inactive | inactive | inactive | inactive | inactive | inactive | inactive | inactive | inactive | inactive | inactive | inactive | inactive | – | inactive | inactive | – | – |
| CC(=O)c1nccs1 | inactive | inactive | inactive | inactive | inactive | inactive | inactive | inactive | inactive | inactive | inactive | inactive | inactive | inactive | inactive | inactive | inactive | – | – |
| COC(=O)OC | inactive | inactive | inactive | inactive | inactive | inactive | inactive | inactive | inactive | inactive | – | inactive | inactive | inactive | – | inactive | inactive | – | – |
| OCc1ccc(Cl)cc1Cl | inactive | inactive | inactive | inactive | inactive | inactive | inactive | inactive | inactive | inactive | – | inactive | – | inactive | inactive | inactive | inactive | inactive | – |
| CC(O)CNCC(C)O (configuration not stated) | inactive | inactive | inactive | inactive | inactive | inactive | inactive | inactive | inactive | inactive | inactive | inactive | – | inactive | inactive | inactive | inactive | – | – |
| COc1ccc2cc3[n+](cc2c1OC)CCc1cc2c(cc1-3)OCO2 | – | inactive | inactive | inactive | 4.4 µM (active) and 10.7 µM (active) | inactive | inactive | inactive | – | 10.6 µM (active) | 1.55 µM (active) and 11.9 µM (active) | inactive | inactive | inactive | inactive | inactive | – | inactive | inactive |
| CC(CN1c2ccccc2Sc2ccccc21)N(C)C (configuration not stated) | 54.9 µM (active) and inactive | inactive | 55.5 µM (active) and 49 µM (active) and 23.9 µM (active) | inactive | 39.3 µM (active) and 43.6 µM (active) | inactive | inactive | inactive and 54.9 µM (active) | inactive | inactive | – | inactive | inactive | 61.8 µM (active) and 30.6 µM (active) and inactive | 27.6 µM (active) and inactive | inactive | 24.8 µM (active) | inactive | – |
| Cc1cccc(C)c1[N+](=O)[O-] | inactive | inactive | inactive | inactive | inactive | inactive | inactive | inactive | inactive | inactive | – | inactive | – | inactive | inactive and 48.6 µM (active) | inactive | inactive | – | – |
| CC(=O)OC/C=C(\C)CCC=C(C)C | inactive | inactive | inactive | inactive | inactive | inactive | inactive | inactive | inactive | inactive | inactive | inactive | – | inactive | inactive | inactive | inactive | – | – |
| NC1CCCCC1N (configuration not stated) | inactive | inactive | inactive | inactive | inactive | inactive | inactive | inactive | inactive | inactive | – | inactive | – | inactive | – | inactive | inactive | – | – |
| COCN(COC)c1nc(N(COC)COC)nc(N(COC)COC)n1 | inactive | inactive | inactive | inactive | inactive | inactive | inactive | inactive | inactive | inactive | inactive | inactive | – | inactive | inactive | inactive | inactive | – | – |
| C[Si](C)(C)N[Si](C)(C)C | inactive | inactive | inactive | inactive | inactive | inactive | inactive | inactive | inactive | inactive | inactive | inactive | inactive | inactive | inactive | inactive | inactive | – | – |
| Nc1cccc(C(F)(F)F)c1 | inactive | inactive | inactive | inactive | inactive | inactive | inactive | inactive | inactive | inactive | inactive | inactive | inactive | inactive | inactive | inactive | inactive | – | – |

Source: PubChem BioAssay (Tox21)
